# UBC13 inh – inhibitors of human UBC13 polyubiquitin chain formation; AID 485273; TR-FRET; inhibition, % at 20 µM; P61088; 0.47% of 330,000 active; in the data active = inhibition above about 45%, passing the limit was not always enough; inconclusive = no clear call, values can overlap the other calls
# PREPL inh – human PREPL enzyme inhibition. recombinant PREPL, fluorescence polarization activity-based probe. 0.68% of 320,000 active. inhibition, % at 5.96 µM. AID 2751; in the data active = inhibition above about 43%;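 note: 0% = enzyme with DMSO and 100% = wells lacking enzyme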
# RAD52 inh – inhibitors of human RAD52 DNA annealing; P43351; recombinant RAD52 DNA annealing, FRET fluorescence; inhibition, % at 18.7 µM; 0.46% of 360,000 active;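 active = every replicate showing at least 50% inhibition; inconclusive = mean inhibition at least 50% but not in every replicate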
# DNA FID counter – fluorescent intercalator displacement, NS3 helicase counter-screen; DNA fluorescent intercalator displacement, fluorescence; inhibition, % at 7.9 µM; 0.17% of 290,000 active; AID 1845; in the data active = inhibition above about 37%;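 note: 0% = vehicle and 100% = reference compound; higher means more ethidium bromide displaced from hairpin DNA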
# RAD54 branch – RAD54 (human) branch migration inhibition. Q92698. RAD54 Holliday junction branch migration, FAM/BHQ fluorescence. inhibition, % at 10.4 µM. 0.14% of 360,000 active;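 active = mean normalized replicate activity at least 40 and at least half of replicates scoring 40 or more; inconclusive = only one of the two criteria met; inactive = mean below 40 and under half of replicates reaching 40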;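 note: 0% = median of neutral control wells and 100% = median of positive control wells; inhibitors cause a drop in the FAM fluorescence signal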
# Target sequence (Q92698 whole entry, looked up): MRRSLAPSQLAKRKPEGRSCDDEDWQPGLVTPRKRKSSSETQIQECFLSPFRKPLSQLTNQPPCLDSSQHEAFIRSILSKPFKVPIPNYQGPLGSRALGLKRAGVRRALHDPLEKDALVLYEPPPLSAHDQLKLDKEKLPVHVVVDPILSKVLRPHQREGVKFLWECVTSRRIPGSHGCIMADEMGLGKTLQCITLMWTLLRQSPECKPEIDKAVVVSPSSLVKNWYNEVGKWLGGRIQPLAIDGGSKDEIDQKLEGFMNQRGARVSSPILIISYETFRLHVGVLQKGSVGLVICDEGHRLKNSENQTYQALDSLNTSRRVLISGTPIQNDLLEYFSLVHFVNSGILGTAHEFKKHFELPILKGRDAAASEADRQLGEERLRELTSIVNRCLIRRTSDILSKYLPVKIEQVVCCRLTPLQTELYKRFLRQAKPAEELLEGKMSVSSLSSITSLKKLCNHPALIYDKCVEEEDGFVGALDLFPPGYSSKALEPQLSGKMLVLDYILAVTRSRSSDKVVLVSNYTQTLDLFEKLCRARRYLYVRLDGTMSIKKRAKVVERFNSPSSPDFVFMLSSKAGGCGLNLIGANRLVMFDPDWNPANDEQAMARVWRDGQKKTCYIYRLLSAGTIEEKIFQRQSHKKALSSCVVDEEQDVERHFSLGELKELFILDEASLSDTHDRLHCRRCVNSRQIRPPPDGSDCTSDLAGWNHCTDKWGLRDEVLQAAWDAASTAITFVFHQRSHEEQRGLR
# beta cell repl – MIN6 beta-cell proliferation induction; MIN6 cells proliferation, ATPlite luminescence, 48 h; cells starved in 0.2% serum; 100% = growth in 10% serum; proliferation, % at 10 µM; 0.29% of 330,000 active;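 active = compounds whose signal lies at least 3.5 SD above the mean of all wells on their plate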;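 note: 0% = DMSO-treated cells in low-serum medium and 100% = 10% serum control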
# Casp3 UBC13 ctr – counter-screen for UBC13 inhibitors: human caspase-3 inhibition; shares compounds with UBC13 inh; Recombinant caspase-3, Caspase-Glo 3/7 luminescence, 60 min; inhibition, % at 20 µM; 4% of 1,400 active;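 active = mean inhibition across replicates above about 26%, limit read from the data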;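 note: plate controls were DMSO with caspase-3 for no effect and DMSO wells lacking enzyme for full effect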
# UBC13 confirm – confirmation of human UBC13 polyubiquitin inhibitors; shares compounds with UBC13 inh; UBC13 polyubiquitination, TR-FRET, biochemical; inhibition, % at 10 µM; 68% of 1,400 active; AID 488859; in the data active = inhibition above about 45%; inconclusive = no clear call, values can overlap the other calls
# * = called active by the depositor; ? = inconclusive; . = not tested or not shown. In the library only some 1.3% were active in any assay of this set; here they are far more common.
SMILES,UBC13 inh,PREPL inh,RAD52 inh,DNA FID counter,RAD54 branch,beta cell repl,Casp3 UBC13 ctr,UBC13 confirm
COc1ccc(/C=C/c2ccc3ccccc3[n+]2C)cc1OC,-46.2,21.1,.,6.8,32.4,-5.4,.,.
CCc1ccc(-c2cc3c(=O)n(CC(=O)NCCCN4CCC(Cc5ccccc5)CC4)nc(C)n3n2)cc1,60.2*,-6.9,7.5,1.4,-2.9,-3.9,0.8,85.8*
CCOC(=O)C1=C(COC(=O)/C=C/c2ccc(OC)c(OC)c2)NC(=O)NC1C (stereo not given),-11.4,9.8,-14.0,.,0.1,3.8,.,.
CO[C@H]1CN(C)C(=O)c2cc(NC(=O)Nc3ccccc3F)ccc2OC[C@H](C)N(CCC(F)(F)F)C[C@@H]1C,.,.,-23.3,.,10.2,.,.,.
CC1(C)Cc2c(sc(NC(=O)c3ccc4c(c3)OCCO4)c2C(N)=O)C(C)(C)N1,54.6*,4.0,-11.0,17.0,18.6,-0.9,-3.9,70.2*
COc1ccc2sc(N(CCN(C)C)C(=O)c3cc(Cl)sc3Cl)nc2c1,17.9,-19.2,5.8,3.2,.,2.3,.,.
O=C(Nc1ccc2nn(-c3ccccc3)nc2c1)c1cccnc1,0.4,-6.5,.,1.8,3.4,-0.8,.,.
CNc1nc(Oc2cccc(F)c2)c2sccc2n1,.,.,11.6,.,-0.8,.,.,.
Cc1ccc(S(=O)(=O)Nc2cccc3c2O[C@@H](CN(C)C(=O)Nc2c(C)noc2C)[C@@H](C)CN([C@H](C)CO)C3=O)cc1,.,.,1.3,.,-2.8,.,.,.
CN(C)C(=O)c1cccc(-c2ccc3c(c2)[C@H]2[C@H](CCN2Cc2nccs2)[C@H](CO)N3)c1,.,.,-12.4,.,-12.6,.,.,.
CCCC(=O)Nc1ccc2c(c1)C(=O)N(C)C[C@@H](OC)[C@@H](C)CN(Cc1ccccn1)[C@@H](C)CO2,.,.,-5.6,.,0.1,.,.,.
O=C(NCC1CCCO1)c1ccc2c(c1)N(Cc1ccc(Cl)cc1)CCS2 (stereo not given),.,.,-6.1,.,12.1,.,.,.
NS(=O)(=O)c1ccc(CCNC(=O)C2CCN(c3ncnc4c3nc3n4CCCCC3)CC2)cc1,55.3*,3.8,-8.9,-28.6,2.6,-1.1,-7.1,59.0*
O=C(NNC(=O)c1nn(-c2ccc(F)cc2)ccc1=O)c1ccc(C(F)(F)F)cc1,70.0*,8.7,-9.6,-6.2,.,-1.2,0.2,86.4*
CCSc1nc(-c2ccccc2)c2cc(Cl)ccc2n1,49.1*,-9.1,-2.6,0.5,.,-6.5,-3.1,?
CC[C@@H](C)[C@H](CN[C@H](CNC)C(C)C)NC[C@@H](C)c1ccc(CC(C)C)cc1,89.4*,-10.5,27.4,29.3,27.3,-9.0,-2.1,71.5*
CCC(=O)NC(c1cc(Cl)c2ccccc2c1O)C(C)C (stereo not given),70.9*,0.9,-3.6,.,9.4,-2.1,2.5,55.9*
COc1ccc(-c2sc3ccccc3c2-c2ccc(OCCN(C)C)cc2)cc1,86.6*,29.4,-53.8,.,6.3,-6.1,-9.5,80.8*
Cc1ccc(C)c(N2CCN(C(=S)NC3CCCCC3)CC2)c1,4.5,2.2,-9.2,-3.4,-8.5,-3.3,.,.
CN(C)S(=O)(=O)c1cccc(COc2ncnc3c(Cl)cc(Cl)cc23)c1,63.7*,-5.7,6.7,-23.7,-4.6,0.8,5.9,76.4*
O=C(c1ccccc1)c1ccc(C(=O)N2CCOCC2)cc1,0.2,22.8,-12.2,-5.7,-7.2,-2.3,.,.
C[C@H](CO)N1C[C@H](C)[C@@H](CN(C)Cc2ccc(C(=O)O)cc2)Oc2ccc(NC(=O)Cc3ccccc3)cc2CC1=O,.,.,5.2,.,-2.8,.,.,.
CCOc1ccc(C(=O)Nc2sc3c(c2C(=O)OC)CC(C)(C)NC3(C)C)cc1,51.6*,-4.2,-3.5,6.5,-10.9,-6.4,-1.0,23.6
CNC[C@@H](C)NC[C@@H](Cc1ccccc1)NCCc1ccccc1,6.4,15.8,-12.0,17.2,-12.7,-9.0,.,.
Cc1ccc(C(=O)NCCN2C3=NC[C@H](Cc4ccc(O)cc4)N3C[C@H]2Cc2ccc(O)cc2)cc1Br,54.8*,26.2,25.7,.,11.9,-2.3,0.5,27.3
SMILES,UBC13 inh,PREPL inh,RAD52 inh,DNA FID counter,RAD54 branch,beta cell repl,Casp3 UBC13 ctr,UBC13 confirm
Cc1noc(C)c1NC(=O)N(C)C[C@@H]1Oc2ccc(NS(=O)(=O)c3c(C)noc3C)cc2CC(=O)N([C@H](C)CO)C[C@H]1C,.,.,-2.4,.,-12.5,.,.,.
COc1ccc(C(=O)c2c3ccccc3[n+]([O-])n2CCCN)cc1,-12.1,22.8,-0.1,.,-10.9,4.8,.,.
NCCCC[C@H]1CNC(=O)C(=O)N1CCc1cc(C(F)(F)F)cc(C(F)(F)F)c1,4.6,8.5,-7.4,.,-12.4,-2.3,.,.
N#Cc1cc2cc3c(cc2nc1SCC(=O)N1CCOCC1)OCO3,12.0,13.6,-35.0,-13.2,5.2,-2.5,.,.
Cc1cc(C)cc(N(C(=O)c2snc(C(N)=O)c2N)C(C(=O)NCC2CCCO2)c2ccc(C)o2)c1 (stereo not given),60.5*,-8.0,-21.1,-44.1,25.9,-0.8,-0.2,49.1*
CCOC(=O)c1nn(-c2ccccc2)c(=O)cc1OCC(=O)Nc1cc(C)ccc1OC,48.3*,1.2,-5.2,.,9.1,2.5,-4.8,?
O=C(NCCCN1CCCC1)c1ccc(Cn2c(=S)[nH]c3ccc(Br)cc3c2=O)cc1,47.8*,8.0,47.0,14.6,.,-6.7,11.6,?
COc1ccc(NC(=O)Nc2ccc3c(c2)C(=O)N([C@H](C)CO)C[C@H](C)[C@@H](CN(C)C(=O)Nc2ccc(F)cc2)O3)cc1,.,.,19.3,.,1.2,.,.,.
COC(=O)C1=C(C)N(Cc2ccccc2)C(=NCc2cccc(C(F)(F)F)c2)N[C@H]1c1cccc(F)c1,97.3*,-77.5,12.7,30.6,4.1,-7.6,-4.0,84.1*
CNC[C@H]1Oc2ccc(N(C)C)cc2CC(=O)N([C@@H](C)CO)C[C@H]1C,.,.,-1.0,.,3.0,.,.,.
CC(=O)NC(C)c1cc(Cl)c2ccccc2c1O (stereo not given),62.9*,4.3,0.2,.,-16.4,-1.3,5.2,47.2*
CCOC(=O)N1CCN(C(=O)C(=O)Nc2sc3c(c2C(N)=O)CC(C)(C)OC3)CC1,63.1*,-0.1,-17.2,-47.0,.,-0.1,-2.0,90.1*
O=C1CC(c2ccc(F)cc2)C(n2cncn2)C(O)=C1C1NCCc2ccccc21 (stereo not given),53.5*,-5.9,-3.3,-37.5,-5.7,-0.2,-1.2,9.0
O=C(NNC(=O)c1nn(-c2ccc(F)cc2)ccc1=O)c1ccc(Cl)cc1,70.7*,9.4,-9.2,-3.8,2.1,2.3,-2.9,87.7*
O=C1CC(c2ccc(F)cc2)CC(O)=C1C1NCCc2ccccc21 (stereo not given),5.3,-1.0,.,1.6,-9.5,-3.5,.,.
COc1ccccc1NC(=O)COC(=O)C12CC3CC(CC(Br)(C3)C1)C2,49.5*,-5.5,1.8,.,-1.9,-3.5,-2.9,43.7
